Experimental data as given in PubChem BioAssay.
Active and inactive are the calls of the source.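 How the source made its calls, unless noted: active means inhibition at or above 50% at 10 µM; inactive means inhibition below 50%.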

How the values were obtained:
[1] = inhibitors of TNFa-induced NFkB p65 translocation, primary screen, imaging, HUVEC, MLSMR starter and 10KST1 sets (AID 438;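 active means inhibition above 20% together with a positive visual image hit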;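 further: compound added about 3h40 before a 20 min TNFalpha stimulation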;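 on inhibition: signal is the nuclear over cytoplasmic p65 intensity ratio per well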); details: HUVEC TNFa-induced p65 nuclear translocation; cell count: measured here: nuclei count (cytotoxicity indicator), at 2.08 µM; inhibition: at 2 µM, stronger effect = higher value, 0% TNFa-plus-vehicle, 100% no-TNFa wells
[2] = inhibitors of mutant huntingtin aggregation, primary screen, imaging, exon1htt(103Q)mCFP cells, high-content imaging (AID 483;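 active means visual image review flags a hit and inhibition of aggregation exceeds 20%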;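 further: compound exposure lasted 3 days before fixation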;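 on nuclei count: percent of the per-plate median nuclei count of sample wells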); details: exon1htt(103Q)mCFP cell line, aggregate imaging, at 2 µM; inhibition of aggregation: stronger effect = higher value; nuclei count: measured here: cell count, toxicity
[3] = inhibitors of E-selectin induction by TNFa, primary screen, imaging, HUVEC, immunofluorescence, MLSMR starter and 10KST1 sets (AID 487;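 active means visually confirmed hit in the image check and inhibition above 20%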;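 on inhibition: signal is fraction of cell area covered by stained E-selectin grains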;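 on nuclei count: 100% = median nuclei count of all wells on the same plate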); details: HUVEC TNFalpha-induced E-selectin immunofluorescence imaging, at 2 µM; inhibition: stronger effect = higher value; nuclei count: measured here: cell number, toxicity
[4] = biological target: Voltage-gated potassium channel subunit beta-2 (Rattus norvegicus) (UniProt P62483); assay: KvBeta enzyme negative modulators, primary screen, biochemical, NADPH fluorescence (AID 622;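 active means fluorescence slope higher than the sample average by over 3 SD, cut at about -0.22 in these data, passing the limit was not always enough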;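 further: slope of raw intensity against log time taken from 70 to 1610 s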); details: recombinant KvBeta, 4-cyanobenzaldehyde reduction, at 10 µM, stronger effect = higher value
[5] = biological target: Voltage-gated potassium channel subunit beta-2 (Rattus norvegicus) (UniProt P62483); assay: KvBeta positive modulators, primary screen, biochemical, NADPH fluorescence (AID 623;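 active means NADPH fluorescence slope more negative than the mean of all samples by about 3 SD, 99.7% confidence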;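 further: fluorescence intensity change per second fitted from 20 to 320 s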); details: Recombinant KvBeta, NADPH fluorescence decrease slope, 10 min; at 10 µM; stronger effect = lower value
[6] = biological target: Alpha-2C adrenergic receptor (Homo sapiens) (UniProt P18825); assay: modulators of alpha2C/GIRK thallium flux, primary screen, cell-based, HEK293 alpha2C/GIRK1/2 (AID 624;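 active means fluorescence slope after compound addition differing from the mean of all screened samples at 99.7% confidence, in either direction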;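 further: slope of fluorescence ratio to pre-addition baseline per second over 15 to 24 s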); details: thallium flux BTC fluorescence, at 10 µM, actives lie on both sides
[7] = inhibitors of Sendai virus-induced IRF3 signaling, primary screen, TLR/RLR signaling modifier project, cell-based, Sendai virus stimulus, luciferase, 10K MLSCN set (AID 602276); details: HEK293 RL24 IRF3 luciferase reporter, at 10 µM, stronger effect = higher value;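 further: firefly luciferase from ISG56 promoter only with Renilla not read in this screen; 0% = Sendai virus plus DMSO and 100% = medium plus DMSO without virus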
[8] = inhibitors of poly I:C-induced TLR3 signaling, primary screen, cell-based, poly I:C stimulus, luciferase, 10K MLSCN set (AID 602277;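 active means inhibition of the reporter signal at or above 50%; inactive means inhibition below 50%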); details: HEK293-TLR3 RL24 IRF3 luciferase reporter, at 10 µM, stronger effect = higher value

Chain of Alpha-2C adrenergic receptor (Homo sapiens) (P18825 whole entry, looked up): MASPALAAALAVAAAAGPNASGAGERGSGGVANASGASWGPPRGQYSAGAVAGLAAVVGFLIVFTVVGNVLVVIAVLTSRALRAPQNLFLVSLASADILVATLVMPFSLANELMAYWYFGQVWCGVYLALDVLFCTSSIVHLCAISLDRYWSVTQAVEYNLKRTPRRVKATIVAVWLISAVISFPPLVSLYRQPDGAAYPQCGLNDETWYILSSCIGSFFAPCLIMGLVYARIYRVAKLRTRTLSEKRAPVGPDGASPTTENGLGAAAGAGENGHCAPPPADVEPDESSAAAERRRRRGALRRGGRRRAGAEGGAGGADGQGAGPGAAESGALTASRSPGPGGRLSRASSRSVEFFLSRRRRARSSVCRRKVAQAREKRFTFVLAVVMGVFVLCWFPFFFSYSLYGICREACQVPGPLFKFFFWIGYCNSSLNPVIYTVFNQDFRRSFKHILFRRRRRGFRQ
Chain of Voltage-gated potassium channel subunit beta-2 (Rattus norvegicus) (P62483 whole entry, looked up): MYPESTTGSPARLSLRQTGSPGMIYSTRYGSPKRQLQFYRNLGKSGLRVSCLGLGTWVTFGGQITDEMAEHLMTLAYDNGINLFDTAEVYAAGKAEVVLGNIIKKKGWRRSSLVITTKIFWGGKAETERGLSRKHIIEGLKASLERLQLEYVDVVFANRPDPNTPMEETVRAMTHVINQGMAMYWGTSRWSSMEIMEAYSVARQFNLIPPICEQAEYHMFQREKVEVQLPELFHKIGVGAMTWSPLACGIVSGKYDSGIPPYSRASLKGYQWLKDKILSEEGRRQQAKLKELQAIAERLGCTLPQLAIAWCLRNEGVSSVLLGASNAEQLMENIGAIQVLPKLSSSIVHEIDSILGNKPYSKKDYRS

CC(=O)N(C(C)=O)c1cccc2c(N(C(C)=O)C(C)=O)cccc12
cell count [1]: 450 | inhibition [1]: -10.7% (inactive) | inhibition of aggregation [2]: 26.2% (inactive) | nuclei count [2]: 44.9% | inhibition [3]: -28.6% (inactive) | nuclei count [3]: 87.9% | fluorescence slope [4]: -0.431 (inactive) | NADPH fluorescence slope [5]: -5.3e-05 (inactive) | slope [6]: 0.00429 (inactive) | inhibition [7]: 12.7% (inactive) | inhibition [8]: 31.6% (inactive)

Cc1c(C#N)sc2nc(-c3ccccc3)nc(N3CCCC3)c12
cell count [1]: 388 | inhibition [1]: -8.7% (inactive) | inhibition of aggregation [2]: -28.2% (inactive) | nuclei count [2]: 99.9% | inhibition [3]: -50% (inactive) | nuclei count [3]: 130% | fluorescence slope [4]: -0.236 (inactive) | NADPH fluorescence slope [5]: -1.1e-05 (inactive) | slope [6]: 0.011 (active) | inhibition [7]: 16.9% (inactive) | inhibition [8]: 26% (inactive)

COc1cc(S(=O)(=O)n2nnc3ccccc32)c(OC)cc1Cl
cell count [1]: 629 | inhibition [1]: -3.3% (inactive) | inhibition of aggregation [2]: -68.5% (inactive) | nuclei count [2]: 93% | inhibition [3]: -51.9% (inactive) | nuclei count [3]: 122% | fluorescence slope [4]: -0.382 (inactive) | NADPH fluorescence slope [5]: 3.8e-05 (inactive) | slope [6]: 0.00868 (inactive) | inhibition [7]: 13.5% (inactive) | inhibition [8]: -7.7% (inactive)

CCC(C)NC(=O)C1c2cc(OC)c(OC)cc2C(=O)N(C)C1c1ccc(OC)cc1 (centres undefined)
cell count [1]: 455 | inhibition [1]: -0.3% (inactive) | inhibition of aggregation [2]: 7.3% (inactive) | nuclei count [2]: 100% | inhibition [3]: 43.7% (inactive) | nuclei count [3]: 52.6% | fluorescence slope [4]: -0.539 (inactive) | NADPH fluorescence slope [5]: -8.1e-06 (inactive) | slope [6]: 0.00537 (inactive) | inhibition [7]: -0.973% (inactive) | inhibition [8]: 2.51% (inactive)

Cc1cc(C)c(C(=O)CSc2nnc(-c3ccccc3Br)o2)cc1C
cell count [1]: 433 | inhibition [1]: 2.9% (inactive) | inhibition of aggregation [2]: -0.1% (inactive) | nuclei count [2]: 97.3% | inhibition [3]: -64.9% (inactive) | nuclei count [3]: 124% | fluorescence slope [4]: -0.397 (inactive) | NADPH fluorescence slope [5]: -2.6e-05 (inactive) | slope [6]: 0.00604 (inactive) | inhibition [7]: 9.09% (inactive) | inhibition [8]: 3.14% (inactive)

CCn1c(SCC(=O)Nc2cc(C)ccc2C)nc2c(c1=O)SC(C)C2 (centres undefined)
cell count [1]: 680 | inhibition [1]: -8.2% (inactive) | inhibition of aggregation [2]: -17.3% (inactive) | nuclei count [2]: 98% | inhibition [3]: -39.2% (inactive) | nuclei count [3]: 110% | fluorescence slope [4]: -0.584 (inactive) | NADPH fluorescence slope [5]: -2.9e-05 (inactive) | slope [6]: 0.0063 (inactive) | inhibition [7]: -13.9% (inactive) | inhibition [8]: 2.03% (inactive)

CCOC(=O)N1CCN(C(=O)CCc2ccc(S(=O)(=O)NCCc3ccccc3)cc2)CC1
cell count [1]: 735 | inhibition [1]: -1.6% (inactive) | inhibition of aggregation [2]: 4.3% (inactive) | nuclei count [2]: 102% | inhibition [3]: -24.7% (inactive) | nuclei count [3]: 123% | fluorescence slope [4]: -0.413 (inactive) | NADPH fluorescence slope [5]: -9.6e-06 (inactive) | slope [6]: 0.00346 (inactive) | inhibition [7]: 2.18% (inactive) | inhibition [8]: 5.38% (inactive)

COc1ccc(-c2ccc(-c3noc(-c4ccccc4OC)n3)c(OC)n2)cc1
cell count [1]: 294 | inhibition [1]: 16.9% (inactive) | inhibition of aggregation [2]: -30.2% (inactive) | nuclei count [2]: 86.6% | inhibition [3]: -1.9% (inactive) | nuclei count [3]: 111% | fluorescence slope [4]: -0.0455 (inactive) | NADPH fluorescence slope [5]: -3.2e-06 (inactive) | slope [6]: 0.00463 (inactive) | inhibition [7]: -0.193% (inactive) | inhibition [8]: -36.2% (inactive)

O=C(c1cnc2n(c1=O)CCS2)N1CCc2ccccc21
cell count [1]: 529 | inhibition [1]: 9.1% (inactive) | inhibition of aggregation [2]: -15.5% (inactive) | nuclei count [2]: 114% | inhibition [3]: -39.6% (inactive) | nuclei count [3]: 114% | fluorescence slope [4]: -0.51 (inactive) | NADPH fluorescence slope [5]: 4.8e-06 (inactive) | slope [6]: 0.00669 (inactive) | inhibition [7]: 14.9% (inactive) | inhibition [8]: 27% (inactive)

CC(=O)N1CCN(C(=O)COc2ccc(Br)cc2)CC1
cell count [1]: 518 | inhibition [1]: -6.3% (inactive) | inhibition of aggregation [2]: -1.5% (inactive) | nuclei count [2]: 93.7% | inhibition [3]: -21.9% (inactive) | nuclei count [3]: 139% | fluorescence slope [4]: -0.592 (inactive) | NADPH fluorescence slope [5]: -5.6e-05 (inactive) | slope [6]: 0.00597 (inactive) | inhibition [7]: 5.88% (inactive) | inhibition [8]: 13.4% (inactive)

Cc1ccc(-n2cnnn2)c2cccnc12
cell count [1]: 658 | inhibition [1]: -9.3% (inactive) | inhibition of aggregation [2]: -7% (inactive) | nuclei count [2]: 104% | inhibition [3]: -17% (inactive) | nuclei count [3]: 102% | fluorescence slope [4]: -0.402 (inactive) | NADPH fluorescence slope [5]: -1.4e-05 (inactive) | slope [6]: 0.00333 (inactive) | inhibition [7]: 5.45% (inactive) | inhibition [8]: 27.7% (inactive)

O=c1[nH]c(N2CCc3ccccc32)nc2c1CCCC2
cell count [1]: 309 | inhibition [1]: 1.1% (inactive) | inhibition of aggregation [2]: 11% (inactive) | nuclei count [2]: 68.4% | inhibition [3]: 14.7% (inactive) | nuclei count [3]: 82.4% | fluorescence slope [4]: -0.507 (inactive) | NADPH fluorescence slope [5]: -4.2e-05 (inactive) | slope [6]: 0.0041 (inactive) | inhibition [7]: 6.82% (inactive) | inhibition [8]: -14.4% (inactive)

CC1=C(C(=O)N2CCCCC2)C(c2cccs2)C2=C(CCCC2=O)N1 (centres undefined)
cell count [1]: 332 | inhibition [1]: -3.9% (inactive) | inhibition of aggregation [2]: 8.9% (inactive) | nuclei count [2]: 95.9% | inhibition [3]: -31.6% (inactive) | nuclei count [3]: 92.4% | fluorescence slope [4]: -0.29 (inactive) | NADPH fluorescence slope [5]: -3.5e-05 (inactive) | slope [6]: 0.0061 (inactive) | inhibition [7]: 7.2% (inactive) | inhibition [8]: 6.53% (inactive)

CC(NC(=O)c1cc2c(=O)n(C)c3ccccc3c2n1C)c1ccc2c(c1)OCCO2 (centres undefined)
cell count [1]: 798 | inhibition [1]: -4.4% (inactive) | inhibition of aggregation [2]: 3.3% (inactive) | nuclei count [2]: 139% | inhibition [3]: -41.1% (inactive) | nuclei count [3]: 107% | fluorescence slope [4]: -0.623 (inactive) | NADPH fluorescence slope [5]: -2.2e-05 (inactive) | slope [6]: 0.00677 (inactive) | inhibition [7]: 4.73% (inactive) | inhibition [8]: 4.98% (inactive)
